From PubChem BioAssay (Tox21)
Values joined by “and” are separate entries in the source; they are usually repeats but may differ in a detail not shown here. Equal values may be shown once. Inconclusive results are not listed. Entries that show only a call come without a potency. The source holds several records for some structures; these can differ, active in one and inactive in another. Active and inactive are the calls of the source. Unless noted, calls follow the shape of the dose curve; as a rule, active = well fitted curve in the direction sought with a large enough effect in the repeat runs; inconclusive = weak or mixed curves; inactive = no such curve, though single readings can be large; an effect the other way counts as inactive or inconclusive.

System: not listed separately
Test: qHTS assay to identify small molecule antagonists of the androgen receptor (AR) signaling pathway using the MDA cell line - cell viability counter screen (AID 743041; also: nearly all actives have a fitted effect of over 45% in size)
Settings: MDA-kb2 viability, CellTiter-Fluor, 16 h, cells co-treated with R1881 androgen agonist; series mostly up to 70.3 µM
Method in brief: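 Cells were plated at 3,000 per well and left 5 h. Compounds in DMSO were then pinned in, followed by R1881. After 16 h at 37C, CellTiter-Fluor fluorescence gave viability.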

Compound | Potency
Cc1cc(=O)oc2cc(O)ccc12 | inactive
CN1[C@@H]2CC(OC(=O)[C@H](CO)c3ccccc3)C[C@H]1[C@@H]1O[C@@H]12 (stereo partly specified) | inactive
CN(C)CCOC(C)(c1ccccc1)c1ccccn1 (stereo unspecified) | inactive
NC(=O)n1c(O)c(C(=O)c2cccs2)c2cc(Cl)ccc21 | inactive
O=C(O)CC(O)C(=O)O (stereo unspecified) | inactive
CCCCC(CC)C(=O)O (stereo unspecified) | inactive
CCN(Cc1c(F)cccc1Cl)c1c([N+](=O)[O-])cc(C(F)(F)F)cc1[N+](=O)[O-] | inactive
C=CCc1ccc(O)c(OC)c1 | inactive
CC(C)NCC(O)c1ccc(O)c(O)c1 (stereo unspecified) | inactive

System: not listed separately
Test: qHTS assay to identify small molecule antagonists of the thyroid receptor (TR) signaling pathway - cell viability counter screen (AID 743064); also: nearly all actives have a fitted effect of over 50% in size; also: potency is read from the fitted curve at half-maximal effect
Settings: GH3.TRE-Luc viability, CellTiter-Fluor, 24 h; series mostly up to 70.3 µM
Method in brief: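 Same-well viability check: GH3.TRE-Luc cells stimulated with 1 nM T3 alongside test compound for 23.5 h, followed by CellTiter-Fluor fluorescence.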

Compound | Potency
COc1ccc2cc(S(=O)(=O)N[C@H](CC(=O)N[C@H](Cc3ccc(CN4[C@H](C)CCC[C@@H]4C)cc3)C(=O)N(C)C(C)C)c3ccc4c(c3)OCO4)ccc2c1 | 2.58 µM (active)
O=C1OC2(c3ccccc31)c1cc(Br)c(O)c(Br)c1Oc1c2cc(Br)c(O)c1Br | 6.68 µM (active) and 5.53 µM (active) and 7.91 µM (active)
CN1[C@@H]2CC(OC(=O)[C@H](CO)c3ccccc3)C[C@H]1[C@@H]1O[C@@H]12 (stereo partly specified) | inactive
CN1CCC[C@H]1c1cccnc1 | inactive
CC(=O)C(=O)O | inactive
CC(=O)CCC(=O)O | inactive
Nc1ccc(O)c([N+](=O)[O-])c1 | 45.7 µM (active)
O=C(O)CC(O)C(=O)O (stereo unspecified) | inactive
CC(C)c1c(C(=O)Nc2ccccc2)c(-c2ccccc2)c(-c2ccc(F)cc2)n1CC[C@@H](O)C[C@@H](O)CC(=O)O | inactive and 57.1 µM (active)
C=C(C)C(=O)OCC(C)O (stereo unspecified) | inactive
Cc1c(C(=O)O)c(O)cc2c1C(=O)c1c(O)c([C@@H]3O[C@H](CO)[C@@H](O)[C@H](O)[C@H]3O)c(O)c(O)c1C2=O | 13.3 µM (active) and 59.6 µM (active) and 61.1 µM (active)
Cc1cc(C)nc(NS(=O)(=O)c2ccc(N)cc2)n1 | inactive
CCCCC(CC)C(=O)O (stereo unspecified) | inactive
CCCCCCCCCCCC[N+](C)(C)Cc1ccccc1 | 5.96 µM (active) and 12 µM (active) and 14.9 µM (active)
CCN(Cc1c(F)cccc1Cl)c1c([N+](=O)[O-])cc(C(F)(F)F)cc1[N+](=O)[O-] | inactive
COc1ccc(OC(F)(F)F)cc1CN[C@H]1CCCN[C@H]1c1ccccc1 | 24.3 µM (active)
O=S1(=O)OC(c2ccc(O)cc2)(c2ccc(O)cc2)c2ccccc21 | 27.3 µM (active)
CCc1nc(N)nc(N)c1-c1ccc(Cl)cc1 | 62.1 µM (active)
CN(N=O)C(=O)N[C@@H]1[C@@H](O)[C@H](O)[C@@H](CO)O[C@@H]1O | inactive
NC1CCCCC1 | inactive
NS(=O)(=O)O | inactive
C=CCc1ccc(O)c(OC)c1 | inactive
CC(C)NCC(O)c1ccc(O)c(O)c1 (stereo unspecified) | inactive

System: not listed separately
Test: qHTS assay to identify small molecule antagonists of the thyroid receptor (TR) signaling pathway (AID 743065); also: nearly all actives have a fitted effect of over 55% in size; also: potency is read from the fitted curve at half-maximal effect
Settings: GH3.TRE-Luc, T3-stimulated luciferase inhibition, 23.5 h; series mostly up to 70.3 µM
Method in brief: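 Antagonism measured as loss of luciferase signal in GH3 cells stably carrying a TRE-luciferase reporter, co-treated with compound and T3 (1 nM final) for 23.5 h at 37 C. Viability was read in the same well by CellTiter-Fluor.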

Compound | Potency
COc1ccc2cc(S(=O)(=O)N[C@H](CC(=O)N[C@H](Cc3ccc(CN4[C@H](C)CCC[C@@H]4C)cc3)C(=O)N(C)C(C)C)c3ccc4c(c3)OCO4)ccc2c1 | 3.65 µM (active)
O=C1OC2(c3ccccc31)c1cc(Br)c(O)c(Br)c1Oc1c2cc(Br)c(O)c1Br | inactive
O=C(Nc1ncc([N+](=O)[O-])s1)c1cccs1 | 21.1 µM (active)
CN1CCC[C@H]1c1cccnc1 | inactive
Nc1ccc(O)c([N+](=O)[O-])c1 | inactive
NC(=O)n1c(O)c(C(=O)c2cccs2)c2cc(Cl)ccc21 | 29.8 µM (active)
CC/C(=C(\c1ccccc1)c1ccc(OCCN(C)C)cc1)c1ccccc1 | 8.63 µM (active) [middle of 5 runs]
C=C(C)C(=O)OCC(C)O (stereo unspecified) | inactive
Cc1cc(C)nc(NS(=O)(=O)c2ccc(N)cc2)n1 | inactive
CCCCC(CC)C(=O)O (stereo unspecified) | inactive
CCCCCCCCCCCC[N+](C)(C)Cc1ccccc1 | 5.31 µM (active) and 9.5 µM (active) and 11.8 µM (active)
COc1ccc(OC(F)(F)F)cc1CN[C@H]1CCCN[C@H]1c1ccccc1 | 24.3 µM (active)
O=S1(=O)OC(c2ccc(O)cc2)(c2ccc(O)cc2)c2ccccc21 | inactive
CCc1nc(N)nc(N)c1-c1ccc(Cl)cc1 | 10.6 µM (active) and 6.21 µM (active) and 9.69 µM (active)
CN(N=O)C(=O)N[C@@H]1[C@@H](O)[C@H](O)[C@@H](CO)O[C@@H]1O | inactive
NC1CCCCC1 | inactive
NS(=O)(=O)O | inactive
CC(C)NCC(O)c1ccc(O)c(O)c1 (stereo unspecified) | inactive

System: thyroid hormone receptor (rat, GH3 cells)
Test: qHTS assay to identify small molecule agonists of the thyroid receptor (TR) signaling pathway (AID 743066; calls by dose curve; also: potency is read from the fitted curve at half-maximal effect)
Settings: GH3.TRE-Luc cells, TR agonist luciferase, 24 h; series mostly up to 83.9 µM

Compound | Potency
Cc1cc(=O)oc2cc(O)ccc12 | inactive
O=C1OC2(c3ccccc31)c1cc(Br)c(O)c(Br)c1Oc1c2cc(Br)c(O)c1Br | inactive
CN1[C@@H]2CC(OC(=O)[C@H](CO)c3ccccc3)C[C@H]1[C@@H]1O[C@@H]12 (stereo partly specified) | inactive
O=C(Nc1ncc([N+](=O)[O-])s1)c1cccs1 | inactive
CN1CCC[C@H]1c1cccnc1 | inactive
CC(=O)CCC(=O)O | inactive
Nc1ccc(O)c([N+](=O)[O-])c1 | inactive
CC/C(=C(\c1ccccc1)c1ccc(OCCN(C)C)cc1)c1ccccc1 | inactive
CC(C)c1c(C(=O)Nc2ccccc2)c(-c2ccccc2)c(-c2ccc(F)cc2)n1CC[C@@H](O)C[C@@H](O)CC(=O)O | inactive
C=C(C)C(=O)OCC(C)O (stereo unspecified) | inactive
Cc1c(C(=O)O)c(O)cc2c1C(=O)c1c(O)c([C@@H]3O[C@H](CO)[C@@H](O)[C@H](O)[C@H]3O)c(O)c(O)c1C2=O | inactive
Cc1cc(C)nc(NS(=O)(=O)c2ccc(N)cc2)n1 | inactive and 69.4 µM (active)
CCCCC(CC)C(=O)O (stereo unspecified) | inactive
CCCCCCCCCCCC[N+](C)(C)Cc1ccccc1 | inactive
CCN(Cc1c(F)cccc1Cl)c1c([N+](=O)[O-])cc(C(F)(F)F)cc1[N+](=O)[O-] | inactive
O=S1(=O)OC(c2ccc(O)cc2)(c2ccc(O)cc2)c2ccccc21 | inactive
CCc1nc(N)nc(N)c1-c1ccc(Cl)cc1 | inactive
CN(N=O)C(=O)N[C@@H]1[C@@H](O)[C@H](O)[C@@H](CO)O[C@@H]1O | inactive
NC1CCCCC1 | inactive
NS(=O)(=O)O | inactive
CC(C)NCC(O)c1ccc(O)c(O)c1 (stereo unspecified) | inactive
